Keap1 Nrf2 FP: inhibitors of human Keap1-Nrf2 protein-protein interaction. Keap1 Kelch-Nrf2 peptide fluorescence polarization, 1536-well. Q14145. hit rate 0.15% among 340,000. inhibition, % at 9.4 µM; in the data active means inhibition above about 12%;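 further: human Keap1 Kelch domain with fluorescein labeled Nrf2 9mer peptide probe; 0% = neutral control wells and 100% = peptide positive control; higher means more block of Keap1 binding to Nrf2 peptide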
Target sequence (Q14145 whole entry, looked up, the tested form may be a part): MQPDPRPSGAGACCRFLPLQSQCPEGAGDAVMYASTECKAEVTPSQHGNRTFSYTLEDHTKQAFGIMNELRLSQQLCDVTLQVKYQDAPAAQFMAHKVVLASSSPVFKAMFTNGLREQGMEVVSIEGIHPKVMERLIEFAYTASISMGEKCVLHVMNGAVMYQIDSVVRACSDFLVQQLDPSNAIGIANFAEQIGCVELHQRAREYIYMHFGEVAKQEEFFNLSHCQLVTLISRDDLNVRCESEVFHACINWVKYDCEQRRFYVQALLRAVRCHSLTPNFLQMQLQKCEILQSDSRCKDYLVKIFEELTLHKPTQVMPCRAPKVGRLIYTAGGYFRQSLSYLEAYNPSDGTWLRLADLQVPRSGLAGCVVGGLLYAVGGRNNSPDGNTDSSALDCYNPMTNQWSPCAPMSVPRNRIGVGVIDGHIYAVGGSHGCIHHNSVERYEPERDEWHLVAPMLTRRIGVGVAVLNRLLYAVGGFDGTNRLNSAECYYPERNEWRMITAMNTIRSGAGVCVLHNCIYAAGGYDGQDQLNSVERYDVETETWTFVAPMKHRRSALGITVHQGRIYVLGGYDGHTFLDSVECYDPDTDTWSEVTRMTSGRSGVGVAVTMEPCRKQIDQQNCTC
RTF Ca sens act: cardiac RTF calcium sensitization. P19429+P45379. IANBD-labeled TnC RTF fluorescence at EC20 calcium; 0% EC20 calcium, 100% full calcium. activation, % at 7.2 µM. hit rate 0.24% among 340,000;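 active means activation above the mean over all tested compounds plus 3 SD, cut at about 30% in these data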;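 further: rise in fluorescence read as greater calcium sensitivity of cardiac thin filaments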
E coli Lon inh: inhibits E. coli Lon protease; P0A9M0; purified E. coli Lon protease, fluorescence polarization; inhibition, % at 7.94 µM; hit rate 0.42% among 360,000; AID 602123; in the data active means inhibition above about 13%, passing the limit was not always enough;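 further: 0% = enzyme with probe and DMSO and 100% = no enzyme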
LANA DNA inh: blocks KSHV LANA C-terminal domain binding to DNA. MBP-C-LANA/FAM-LBS DNA binding, fluorescence polarization. inhibition, % at 9 µM. hit rate 0.078% among 340,000. AID 504423;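 active means highest replicate inhibition at or above 60% at 9 µM, even if other replicates fall short; inactive means all replicates below 60% inhibition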;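 further: 0% = neutral control wells and 100% = 4 µM acridine orange control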
Cardiac RTF inh: cardiac RTF calcium desensitization. AID 493244. IANBD-labeled cardiac RTF, Ca2+ fluorescence. hit rate 0.12% among 340,000. inhibition, % at 7.15 µM;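 active means inhibition above the mean inhibition of all tested compounds plus 3 SD, cut at about 17% in these data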;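 further: assay run at fixed EC70 calcium of 1.6 mM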
Keap1 TSA: binders of human Keap1 Kelch domain | shares compounds with Keap1 Nrf2 FP | Keap1 Kelch thermal shift, delta Tm; hits give high values | max delta Tm, degrees C | hit rate 8% among 400 | AID 651823; in the data active means max delta Tm above about 0.48 degrees C
Dye-only ctr: counter-screen for Keap1 thermal shift hits: dye-only artifacts. shares compounds with Keap1 Nrf2 FP. Sypro Orange dye-only thermal melt, no protein, delta Tm; top dose 26 µM. delta Tm, degrees C (no concentration beside the values). 140 tested, under 10 active;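 active means at highest dose tested, delta Tm positive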
An asterisk follows results filed as active; . = no result shown. Shown are actives, neighbours in structure and some others; about 0.82% of the full set was active somewhere.

SMILES	Keap1 Nrf2 FP	RTF Ca sens act	E coli Lon inh	LANA DNA inh	Cardiac RTF inh	Keap1 TSA	Dye-only ctr
O=C1NC(c2cc(Cl)cc([N+](=O)[O-])c2O)Nc2ccccc21 (stereo not given)	49.3*	1.0	1.2	1.3	-15.8	0.25	.
Cc1c(C(C)(C)O)[nH]c2cc(C(F)(F)F)ccc12	-2.8	2.3	-2.9	0.5	-2.9	.	.
COc1ccc(/C=c2\s/c(=C(/C#N)C(=O)NCc3ccco3)n(-c3ccccc3)c2=O)cc1	13.1*	-1.4	-11.5	13.1	-10.7	-0.02	.
COC(=O)c1cccc(NC(=O)NC(=O)c2ccc(Cl)cc2)c1	44.4*	.	-1.6	27.5	.	-0.01	.
O=C1c2cccc3c(N4CCCCC4)ccc(c23)C(=O)N1c1cccc(O)c1	27.0*	59.4*	-133.8	52.9	-120.3	-0.08	-26.9
CN(CC1CCOCC1)C(=O)CC1C(=O)NCCN1Cc1cccc(F)c1 (stereo not given)	-2.0	0.5	4.2	0.5	-6.5	.	.
CCC1OC2(C)OC(=N)C1(C#N)C(C#N)(C#N)C2c1ccccc1 (stereo not given)	31.1*	14.7	-20.6	63.5*	-17.1	-0.08	-22
COc1cccc(/C=C/C(=O)OCC(=O)N2c3ccccc3CC2C)c1OC (stereo not given)	1.9	-15.2	-3.6	-0.9	-5.0	.	.
O=C(NC1(O)C(=O)c2ccccc2C1=O)c1c(Cl)cccc1Cl	19.5*	.	5.7	.	.	-0.07	-24.4
CCOc1ccc(C(=O)COC(=O)c2nn(CC)c(=O)c3ccccc23)cc1	21.4*	-1.3	-4.5	11.0	-0.8	-0.09	.
Cc1cccc(NC(=O)CCN2CCCCC2)c1	31.8*	-0.4	-6.4	16.2	-2.1	-0.1	-26
O=c1[nH]c2cc(C(F)(F)F)ccc2n1-c1cc(C(F)(F)F)ccc1O	15.2*	16.4	1.5	-4.5	4.2	0.03	.
O=C(COC(=O)c1cccnc1Cl)Nc1ccc(N2CCCCC2)cc1	43.2*	2.4	-15.8	.	-14.5	-0.12	-27.5
CC(C)C[C@H]1CN(CCCC[C@@H]2CNC(=O)C(=O)N2CC2CCCCC2)C(=O)C(=O)N1CCC1CCCCC1	.	.	1.6	.	.	.	.
CCCCCCc1cc2cc(S(=O)(=O)c3ccc(Cl)cc3)c(=O)oc2cc1O	-6.5	5.5	-6.9	-0.3	-4.9	.	.
CC(C)C1OC2(C)OC(=N)C1(C#N)C(C#N)(C#N)C2c1ccccc1 (stereo not given)	21.1*	9.6	25.6	94.1*	-27.8	-0.06	-30.8
COc1cc2c3nnc(-c4ccc(F)cc4)c-3cn(Cc3ccccc3)c2cc1OC	15.9*	6.6	-5.4	2.5	-9.4	-0.16	-26.3
COc1ccc(C2C(C(=O)c3cccs3)=C(O)C(=O)N2c2nncs2)cc1 (stereo not given)	55.3*	31.7*	61.6*	64.4*	-56.0	-0.13	.
Cc1cccn2c(=O)c3cc(S(=O)(=O)c4ccccc4)c(=N)n(Cc4cccnc4)c3nc12	19.5*	-1.1	13.4	31.3	-4.8	-0.02	.
Cc1ccc(C)c(N2CCN(C(=O)c3cc4ccccn4n3)CC2)c1	16.3*	102.8*	9.2	44.3	-197.2	0.38	-28.2
O=C(O)c1ccccc1NS(=O)(=O)c1cccc(NS(=O)(=O)c2cc(Br)ccc2Br)c1	2.4	2.4	7.1	-0.2	-6.0	.	.
COc1ccc(NS(=O)(=O)c2ccc(C)c(NC(=O)CN3C(=O)NC4(CCCC4)C3=O)c2)cc1	1.0	1.7	-8.8	-11.2	-11.2	.	.
CCOC(=O)C(C)(C)N(Cc1ccccc1C)S(=O)(=O)c1ccc(Cl)c([N+](=O)[O-])c1	27.3*	-7.2	1.8	0.1	5.2	-0.13	-26.8
CSc1nsc2nc(=O)c(/C=C3\C=Nc4ccccc43)c(N)n12	14.2*	2.3	-13.6	23.9	2.9	0.74*	.
CCOc1ccc(S(=O)(=O)Nc2cccc(C(=O)NCCCn3ccnc3)c2)cc1	27.4*	-2.3	0.9	11.7	-12.2	0.01	.
Cc1nc2nc(CCNS(=O)(=O)c3ccc(Cl)cc3)cn2nc1C	-3.2	-2.7	-14.9	1.2	-11.4	.	.
COC(=O)[C@]12CCCCC=C1N(Cc1ccco1)C(=O)[C@H](CC(=O)NCc1ccccc1)C2	.	.	-5.0	.	.	.	.

Assay outcomes (PubChem BioAssay)
